The text below walks through data of PubChem BioAssay (NCATS).

Results filed as inconclusive are left out. The source made the active and inactive calls. Calls come from the whole dose curve; as a rule, active = well fitted inhibition curve with a large enough effect; inconclusive = small, poorly fitted or top-dose-only effect; inactive = flat fitted curve, though single readings scatter.

Common to all, as to assay: qHTS profiling for inhibitors of Plasmodium falciparum proliferation (AID 504749); note: nearly all actives have a fitted effect of over 60% in size
Holding throughout (conditions): P. falciparum in erythrocytes, SYBR Green DNA, 72 h; series mostly up to 12.8 µM
For orientation: In qHTS, concentration-response curves come from the screen itself.

The subject of one experiment is 3D7. An outline of the steps: (§1)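 Each compound contacts P. falciparum-infected red blood cells for 72 h at 37 C; lysis buffer (Tris, EDTA, saponin, Triton X, SYBR Green I) is added and fluorescence measured next morning; values normalized to controls.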
The subject of another experiment is AA1029. The essentials:
as §1

The next experiment deals with AS120. An outline of the steps: as §1
Another experiment has as its system CP191. The essentials: as §1
Another experiment relates to CP192. The essentials:
as §1

For a further experiment, the system named is CP194. An outline of the steps:
as §1

The next experiment relates to CP217. The essentials:
as §1

For the next experiment, the system named is CP237. An outline of the steps:
as §1

The test system of another experiment is CP252. The essentials: as §1
The next experiment deals with CP256. An outline of the steps: as §1
The test system of the next experiment is CP265. An outline of the steps: as §1
Another experiment has as its system CP286. An outline of the steps: as §1
The subject of the next experiment is CP291. The essentials:
as §1

For a further experiment, the system named is DIV30. The essentials:
as §1

In the next experiment the test system is ECU. An outline of the steps:
as §1

In a further experiment the test system is N140. The essentials: as §1
The test system of another experiment is PAD. The essentials:
as §1

The next experiment relates to PC26. An outline of the steps:
as §1

The next experiment deals with SC27B. The essentials: as §1
For the next experiment, the system named is TAB109. The essentials:
as §1
Potency is the fitted concentration of half-maximal effect.

Regarding `Nc1nc2ncc(CNc3ccc(C(=O)NC(CCC(=O)O)C(=O)O)cc3)nc2c(=O)[nH]1` (stereo not drawn), the Potency entry in the experiment on 3D7, in the experiment with AA1029, with AS120, in the experiment on CP191, in the experiment on CP192 and with CP194 was “inactive” each time. For the same compound, the Potency result in the experiment with CP217, in the experiment on CP237, in the experiment with CP252, with CP256, with CP265 and in the experiment with CP286 was “inactive” throughout. Moreover, the Potency result with CP291, in the experiment with DIV30, in the experiment with ECU, with N140, in the experiment on PAD and with PC26 was “inactive” in each case. For the same compound, the Potency result in the experiment on SC27B and in the experiment on TAB109 was “inactive” in each case.

As for `OCC1OC(n2cnc3c(=S)nc[nH]c32)C(O)C1O` (stereo not drawn), the Potency entry with 3D7, in the experiment with AA1029, in the experiment with AS120, in the experiment with CP191, in the experiment on CP192 and with CP194 was “inactive” throughout. For the same compound, the Potency result with CP217, in the experiment on CP237, with CP252, with CP256, in the experiment on CP265 and in the experiment with CP286 was “inactive” in each case. For the same compound, the Potency entry in the experiment with CP291, in the experiment on DIV30, in the experiment on ECU, in the experiment with N140, in the experiment with PAD and with PC26 was “inactive” in each case. For the same compound, the Potency result with SC27B and in the experiment with TAB109 was “inactive” each time.

For the compound `CCCCCCCCCc1ccc(OCCOCCOCCOCCOCCOCCOCCOCCOCCO)cc1`, the Potency entry in the experiment on AA1029, in the experiment on CP192, in the experiment with CP252, with CP265, in the experiment with CP286 and with CP291 was “inactive” throughout. The Potency entry with DIV30 and in the experiment on TAB109 was “inactive” throughout.

As for `C[C@]12CCC(=O)C=C1CCC1C2C(=O)C[C@]2(C)C1CC[C@]2(O)C(=O)CO` (stereo partly drawn), the Potency entry in the experiment on 3D7, in the experiment on AA1029, in the experiment with AS120, in the experiment with CP191, in the experiment on CP192 and in the experiment on CP194 was “inactive” throughout. Further, the Potency result in the experiment with CP217, in the experiment with CP237, with CP252, with CP256, in the experiment with CP265 and in the experiment on CP286 was “inactive” each time. The Potency result in the experiment with CP291, in the experiment on DIV30, with ECU, with N140, with PAD and in the experiment on PC26 was “inactive” each time. Moreover, the Potency result in the experiment with SC27B and in the experiment on TAB109 was “inactive” in each case.

As for `CC1(C)S[C@H]2C(NC(=O)[C@@H](N)c3ccc(O)cc3)C(=O)N2[C@@H]1C(=O)O` (stereo partly drawn), the Potency result with 3D7, with AA1029, in the experiment with AS120, with CP191, in the experiment on CP192 and in the experiment on CP194 was “inactive” throughout. Besides, the Potency result in the experiment with CP217, in the experiment with CP237, in the experiment on CP252, with CP256, with CP265 and with CP286 was “inactive” each time. Further, the Potency entry in the experiment on CP291, in the experiment with DIV30, in the experiment on ECU, in the experiment with N140, in the experiment on PAD and in the experiment on PC26 was “inactive” throughout. In addition, the Potency entry in the experiment with SC27B and with TAB109 was “inactive” each time.

`CCC(C)C(=O)OC1CC(O)C=C2C=CC(C)C(CCC(O)CC(O)CC(=O)O)C21` (stereo not drawn): the Potency entry in the experiment with 3D7, in the experiment with AA1029, with AS120, in the experiment with CP191, in the experiment on CP192 and with CP194 was “inactive” in each case. Besides, the Potency entry in the experiment on CP217, with CP237, with CP252, with CP256, with CP265 and in the experiment on CP286 was “inactive” each time. The Potency entry in the experiment with CP291, with DIV30, in the experiment with ECU, in the experiment with N140, in the experiment with PAD and with PC26 was “inactive” each time. The Potency result in the experiment with SC27B and in the experiment on TAB109 was “inactive” throughout.

`CC(=O)O[C@@]1(C(C)=O)CCC2C3CC(C)C4=CC(=O)CC[C@@]4(C)C3CC[C@]21C` (stereo partly drawn): the Potency entry with 3D7, in the experiment with CP192, in the experiment on CP194, in the experiment with CP237, in the experiment with CP286 and in the experiment on CP291 was “inactive” in each case. The Potency entry in the experiment with DIV30 and in the experiment on PC26 was “inactive” in each case.

Turning to `COc1ccc(-c2cc(=O)c3c(O)cc(O[C@H]4OC(COC5OC(C)C(O)C(O)[C@H]5O)C(O)C(O)C4O)cc3o2)cc1O` (stereo partly drawn), the Potency entry in the experiment with 3D7, with AA1029, in the experiment on AS120, in the experiment on CP191, with CP192 and in the experiment on CP194 was “inactive” each time. The Potency result in the experiment with CP217, in the experiment on CP237, in the experiment on CP252, with CP256, in the experiment with CP265 and in the experiment on CP286 was “inactive” throughout. In addition, the Potency result in the experiment on DIV30, with ECU, in the experiment on N140, in the experiment with PAD, with PC26 and in the experiment with SC27B was “inactive” in each case. Also, the Potency result in the experiment on TAB109 was “inactive”.

On to `CC(=O)OCC(=O)[C@@]12OC3(CCCC3)OC1CC1C3CCC4=CC(=O)C=C[C@@]4(C)[C@]3(F)C(O)C[C@]12C` (stereo partly drawn), for which the Potency in the experiment with AS120 and with N140 was 11200 nM (active) in each case. The Potency result in the experiment on CP192, in the experiment with CP194, in the experiment on CP256 and in the experiment on CP291 was “inactive” in each case.

For `C=Cc1c(C)/c2[n-]/c1=C\c1[n-]c(c(CC)c1C)/C=c1\[n-]c3c(c1C)C(=O)C(C(=O)[O-])C=3c1[n-]c(c(C)c1CCC(=O)[O-])\C=2.[Cu].[Na+].[Na+]` (stereo not drawn), the Potency result with 3D7, in the experiment with CP256, in the experiment on CP265, in the experiment on CP286, with CP291 and in the experiment on DIV30 was “inactive” each time.

In the case of `C[C@@]12CCC(=O)C=C1C=CC1C2CC[C@]2(C)C1CC[C@@]21CCC(=O)O1` (stereo partly drawn), the Potency entry with 3D7, with AA1029, in the experiment with AS120, with CP191, in the experiment on CP192 and in the experiment with CP194 was “inactive” each time. The Potency entry in the experiment with CP237, in the experiment on CP252, in the experiment with CP256, in the experiment with CP265, in the experiment on CP286 and in the experiment on CP291 was “inactive” throughout. Further, the Potency entry in the experiment with DIV30, with ECU, with PAD, with PC26 and in the experiment on SC27B was “inactive” each time.

Turning to `CCC1OC(=O)CC(O)C(C)[C@@H](O[C@@H]2OC(C)[C@H](O[C@@H]3C[C@@](C)(O)C(O)C(C)O3)C(N(C)C)C2O)[C@H](CC=O)CC(C)C(=O)/C=C/C(C)=C/[C@@H]1COC1OC(C)C(O)C(OC)[C@@H]1OC` (stereo partly drawn), the values for the Potency in the experiment with CP256, in the experiment with CP286 and in the experiment with TAB109 were 1410 nM (active), 1000 nM (active) and 891 nM (active), respectively. Besides, the Potency result in the experiment with ECU was “inactive”.

As for `COc1ccc2cc(C(C)CO)ccc2c1` (stereo not drawn), the Potency entry in the experiment with 3D7, with AA1029, in the experiment with AS120, in the experiment on CP191, with CP192 and with CP194 was “inactive” each time. Moreover, the Potency result with CP217, with CP237, with CP252, in the experiment with CP256, with CP265 and with CP286 was “inactive” in each case. Further, the Potency entry with CP291, with DIV30, in the experiment on ECU, with N140, in the experiment with PAD and in the experiment with PC26 was “inactive” each time. Moreover, the Potency result in the experiment with SC27B and with TAB109 was “inactive” throughout.
